# Results from PubChem BioAssay.
# Key:
# [1] = target: Tumor necrosis factor receptor superfamily member 10B (Homo sapiens) (UniProt O14763); assay: caspase-8 TRAIL sensitization, hit retest, confirmation, cell-based, NB7+caspase-8, with/without TRAIL, luminescence panel (AID 651596); settings: NB7 neuroblastoma + caspase-8, TRAIL sensitization, luminescence viability, with TRAIL, mean of runs, at 10 µM, stronger effect = higher value
# [2] = as above; settings: NB7 neuroblastoma + caspase-8, without TRAIL, luminescence viability, without TRAIL, mean of runs, at 10 µM
# Chain of Tumor necrosis factor receptor superfamily member 10B (Homo sapiens) (O14763 whole entry, looked up): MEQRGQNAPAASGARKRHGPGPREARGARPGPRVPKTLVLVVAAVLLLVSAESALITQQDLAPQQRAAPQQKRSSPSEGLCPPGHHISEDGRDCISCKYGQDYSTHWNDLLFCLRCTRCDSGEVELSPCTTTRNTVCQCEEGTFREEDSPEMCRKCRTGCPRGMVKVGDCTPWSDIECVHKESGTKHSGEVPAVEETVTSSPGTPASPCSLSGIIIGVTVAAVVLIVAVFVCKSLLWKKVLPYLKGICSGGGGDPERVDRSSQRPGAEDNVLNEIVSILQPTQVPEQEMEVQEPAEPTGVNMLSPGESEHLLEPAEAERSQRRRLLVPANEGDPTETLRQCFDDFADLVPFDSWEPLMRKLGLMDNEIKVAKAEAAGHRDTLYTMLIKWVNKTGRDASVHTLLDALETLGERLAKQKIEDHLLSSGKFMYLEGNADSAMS
Structure (SMILES),activity [1],activity [2]
O=C(Nc1ccccc1)c1cc(C2CCCN(C(=O)C3CC3)C2)on1 (stereo unspecified),48.6%,32.4%
Cc1cccc(NC(=S)N/N=C/c2ccc([N+](=O)[O-])s2)c1,37.4%,36.1%
CS(=O)c1nc(-c2ccc(Br)cc2)cc(-c2ccccc2)c1C#N (stereo unspecified),95.7%,97.8%
O=C(CCl)N=c1sccn1Cc1ccccc1Cl,99.6%,98.9%
CSc1nc(NCCN(C)C)c2sc3nc(-c4ccco4)c4c(c3c2n1)CCC4,80.2%,98.5%
Cc1cc(C)c2sc(N(CCCN(C)C)C(=O)c3ccc(S(=O)(=O)N4CCc5ccccc5C4)cc3)nc2c1,93.1%,93.8%
O=C(Nc1nc2c(s1)CCCC2)c1cccs1,71.3%,82.1%
COc1cc2c3nnc(-c4ccc(F)cc4)c-3cn(Cc3ccccc3)c2cc1OC,40.5%,57.5%
O=C(Nc1ccc(Cl)cn1)c1ccc2c(Cl)c3c(nc2c1)CCC3,56.8%,56.3%
COC(=O)c1c(NC(=O)COc2ccc(Cl)cc2Cl)sc2c1CC(C)(C)NC2(C)C,98.7%,99.3%
COc1cccc(NC(=O)c2cc3ccccc3o/c2=N\O)c1,65%,64.6%
Cc1ccc2nc(-c3sc4nc(C)ccc4c3N)[nH]c2c1,23.9%,7.22%
COc1ccc(-c2cc3ccc(F)cc3cn2)cc1,66.5%,58.9%
Clc1ccccc1Nc1nnc(-c2ccncc2)s1,61.3%,63.3%
COc1ccc(C2CC(c3ccc(Br)cc3)=NN2C(=O)CSC2=NN3CCCC(=O)N=C3S2)cc1 (stereo unspecified),95.8%,90.9%
CCCCCCCN(C(=O)CCl)c1ccccc1C,99.6%,98.1%
Nc1cc2sc(-c3ccc(C(=O)O)cc3)nc2cc1Cl,52.8%,42.5%
O=C(Nc1ccc(O)cc1)c1ccc(NC(=O)c2cccs2)cc1,85.2%,84.8%
CCn1nnc(NC(=O)c2ccc(C(C)(C)C)cc2)n1,69.1%,75.2%
Cc1cccc(/C=N/Nc2nncc3ccccc23)c1,80.9%,69.2%
Cn1c(=O)[nH]c(=O)c2c1nc([N+](=O)[O-])n2Cc1ccccc1,60.5%,96.2%
CCOc1ccc(C(=O)Nc2cc(C)ccn2)cc1,95.2%,96.3%
Nc1nn2cc(-c3ccccc3)nc2c2ccccc12,54.7%,53.4%
COC(=O)c1ccc(-c2nc3ccccc3[nH]2)cc1,80.7%,84.4%

Structure (SMILES),activity [1],activity [2]
N#Cc1c(C#N)c(SSc2c(C#N)c(C#N)c(N)n2-c2ccccc2)n(-c2ccccc2)c1N,-0.075%,72.1%
O=C1c2ccccc2NC(c2ccccc2)N1/N=C/c1ccccc1 (stereo unspecified),52.5%,40.1%
Cc1nc2cc(NC(=O)Nc3ccccc3Cl)ccc2n1C,78.5%,78.2%
COc1cccc(NC(=O)n2ncc3c(C)cccc32)c1,67.7%,64.3%
CC(C)(C)OC[C@H](NC(=O)c1[nH]cnc1C(=O)Nc1ccccc1F)C(=O)OC(C)(C)C,55.4%,59.2%
O=C(NCC1CC1)c1ccc2c3n(nc2c1)-c1ccccc1CO3,89.8%,89.5%
O=C(/C=C/Nc1ccc(F)cc1)c1cccs1,69.7%,65%
Nc1ccc(-c2cnc(-c3ccc(N)cc3)nc2)cc1,74.7%,71.7%
O=C(Cn1ncc(Cl)c(Cl)c1=O)Nc1ccc2c(c1)OCO2,99.5%,99.5%
COc1ccccc1NC(CC(=O)c1ccccc1)C(=O)OCC(=O)c1ccc(Br)cc1 (stereo unspecified),65.4%,57.2%
Cc1ccc(NC(=O)CSc2nn(-c3ccccc3)c(=S)s2)cc1S(=O)(=O)N(C)C,22.1%,17.6%
CN(C)c1cccc(C(=O)Nc2nc3ccccc3[nH]2)c1,90.2%,78.5%
Nc1cnnc(N/N=C\c2ccccc2)c1Cl,22.9%,19.8%
O=C(CSc1nc2ccccc2c(=O)[nH]1)Nc1ccc([N+](=O)[O-])cc1,35.1%,31.3%
CCCCc1ccc(NC(=O)c2cnccn2)cc1,53.3%,45.1%
O=c1[nH]c2ccccc2nc1/C=C/c1ccc(Cl)cc1,64.9%,74.2%
O=C(Oc1c(CN2CCOCC2)cc(Cl)c2cccnc12)c1ccccc1Br,53.5%,52.8%
NC(Cc1ccc(C(F)(F)F)cc1)c1csc(Nc2nncc3ccccc23)n1 (stereo unspecified),38.8%,89.1%
O=C(CN1CCN(S(=O)(=O)c2ccc(F)cc2)CC1)Nc1ccc(Cl)c(C(F)(F)F)c1,24.1%,31.8%
O=C(N/N=C\c1ccc(CNS(=O)(=O)c2ccc(Cl)cc2)o1)C(=O)Nc1ccc(Oc2ccccc2)cc1,79.5%,91.1%
COc1ccc2oc(-c3ccccc3)cc(=O)c2c1,76.1%,78%
O=C(NOCc1ccccc1)c1ccc(Cl)cc1,45.1%,43.2%
COc1ccc(Oc2c(Cl)cnn(-c3ccc(Cl)c(Cl)c3)c2=O)cc1,98.5%,99.1%
O=C(/C=C/c1ccco1)Nc1ccc2c(c1)OCCO2,71.8%,65.1%
